Screening results: PubChem BioAssay, several laboratories
CYP2C19 activ – human CYP2C19 activators, primary screen, biochemical, luminescence. 96,000 tested, under 10 active. activation factor at 5 µM. recombinant CYP2C19, luciferin-H EGE luminescence; active compounds read high; 0 = fully inhibited enzyme, 1 = untreated enzyme. Cytochrome P450 2C19 (Homo sapiens), P33261;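 active = activation factor of at least 2 at 5 µM in the primary screen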;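 also: 0 = wells with 2.5 mM tranylcypromine and 1 = vehicle-only wells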
CYP2C9 inh – blockers of cytochrome P450 2C9 activity – biochemical, luminescence, ADME assay, primary screen. P11712. CYP2C9 Supersomes, luciferin-H conversion. inhibition, % at 5 µM. 20% of 96,000 active;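 active = blocking of liver enzyme CYP2C9 beyond about 50% at 5 µM, limit read from the data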
Target sequence (P11712 whole entry, looked up): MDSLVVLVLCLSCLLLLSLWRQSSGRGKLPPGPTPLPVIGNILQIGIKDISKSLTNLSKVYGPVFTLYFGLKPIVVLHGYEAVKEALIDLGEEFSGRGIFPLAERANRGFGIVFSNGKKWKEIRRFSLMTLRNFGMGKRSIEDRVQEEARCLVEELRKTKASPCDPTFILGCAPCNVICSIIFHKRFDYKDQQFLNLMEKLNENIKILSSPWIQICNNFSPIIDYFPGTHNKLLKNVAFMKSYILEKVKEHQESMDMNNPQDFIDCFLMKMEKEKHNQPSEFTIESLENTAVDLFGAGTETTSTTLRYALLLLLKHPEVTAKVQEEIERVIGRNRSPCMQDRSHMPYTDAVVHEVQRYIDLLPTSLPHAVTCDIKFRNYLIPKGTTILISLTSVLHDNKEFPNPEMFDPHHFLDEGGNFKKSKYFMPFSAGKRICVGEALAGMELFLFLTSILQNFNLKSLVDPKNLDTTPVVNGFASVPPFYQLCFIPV
cytoskel mod – modifiers of F-actin cytoskeleton organization, primary screen, imaging, HUVEC, phalloidin staining, high-content imaging; HUVEC TNFa F-actin phalloidin imaging; inhibition, % at 2 µM; 0.18% of 91,000 active; AID 836, 2007;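 active = inhibition above the batch mean plus 3 SD and confirmed as a hit by visual image inspection, cut at about 30% in these data, passing the limit was not always enough; inconclusive = above the inhibition threshold but rejected on visual inspection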
CYP2C9 act – human CYP2C9 activators, primary screen, biochemical, luminescence | Cytochrome P450 2C9 (Homo sapiens), P11712 | recombinant CYP2C9, luciferin-H conversion; active compounds read high; factor 1 = untreated enzyme, 0 = blocked | activation factor at 5 µM | 1.4% of 96,000 active | AID 1024, 2008;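 active = activation factor of 2 or more for CYP2C9 at a 5 µM dose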;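 also: 0 = sulfaphenazole-blocked wells and 1 = vehicle-only wells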
E-sel TNF inh – E-selectin induction blockers in HUVEC – imaging, immunofluorescence, high content, primary screen; HUVEC TNFa-induced E-selectin immunofluorescence; inhibition, % at 2 µM; 0.71% of 120,000 active; AID 1246, 2008;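 active = inhibition above the batch mean plus 3 SD, and confirmed as a hit on visual image review, cut at about 43% in these data; inconclusive = passes the inhibition cutoff but fails visual image review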;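 also: 0% = TNF-stimulated DMSO wells and 100% = unstimulated control wells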
CYP2C19 inhib – blockers of cytochrome P450 2C19 activity – biochemical, luminescence, ADME assay, primary screen. 21% of 96,000 active. AID 778, 2007. CYP2C19 Supersomes, luciferin-H EGE luminescence, 30 min. inhibition, % at 5 µM. P33261;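 active = CYP2C19 inhibition above a set limit at 5 µM in the primary screen, cut at about 50% in these data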;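 also: plate controls were negative control wells for no effect and 2.5 mM tranylcypromine positive control for full effect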
An asterisk follows results filed as active; ? = inconclusive; . = not tested or not shown. In the library only some 22% were active in any assay of this set; here they are far more common.

SMILES	CYP2C19 activ	CYP2C9 inh	cytoskel mod	CYP2C9 act	E-sel TNF inh	CYP2C19 inhib
O=C(Nc1ccccc1)N(CCN1CCOCC1)Cc1ccccc1F	0.4	88.8*	-13.7	0.1	19.6	55.5*
Cc1cc(N2CCN(c3ccccc3)CC2)nc(-n2nc(C)cc2C)n1	0.4	89.6*	5.7	0.1	16.4	60.5*
O=C(NCCN1CCN(c2ccccc2)CC1)c1cccn2c(=O)c3cc(Cl)ccc3nc12	0.6	64.3*	.	0.4	-4.3	38.6
O=C(COc1cccc(NC(=O)c2cccc([N+](=O)[O-])c2)c1)c1ccc(Br)cc1	0.6	65.7*	6.0	0.3	35.6	38.0
Cc1cc(C)nc(NC(=O)CSc2nccc(C)n2)n1	.	.	.	.	-27.4	.
CCNC(=O)N1c2ccc(OC)cc2C(C)=CC1(C)C	0.6	36.2	-34.8	0.6	-11.9	41.7
Cn1ncc2nc[nH]c(=O)c21	0.5	41.1	-4.5	0.6	.	50.3*
CNC(=O)c1ccc(N(Cc2ccccc2)S(C)(=O)=O)cc1	0.5	36.3	-1.5	0.6	-1.7	52.2*
Cc1c(NC(=O)c2ccccc2F)c(=O)n(-c2ccccc2)n1C	1	-2.5	-1.3	1	-39.3	1.9
CCOc1ccccc1NC(=O)CSc1ccccc1	0.5	-256.6	1.2	3.6*	-21.5	51.0*
O=C(Nc1ccc2c(c1)OCCO2)c1ccc(Br)c(S(=O)(=O)N2CCOCC2)c1	0.2	53.4*	-38.7	0.5	8.3	81.5*
COc1ccc(C)c2sc(=NC(=O)C(C)C)n(C)c12	0.8	40.4	18.4	0.6	18.4	16.6
CC(=O)N(c1cccc(Br)c1)C1C=CS(=O)(=O)C1 (stereo not drawn)	0.9	4.6	0.1	1	34.0	7.0
CC(Sc1nc(-c2ccccc2)cc(C(F)(F)F)n1)C(=O)N1CCCCC1 (stereo not drawn)	0.5	58.0*	-35.4	0.4	-0.5	46.8
N#Cc1c(N)nc2c(c1-c1cccc(O)c1)CCCCCC2	0.7	54.3*	37.4	0.5	-9.8	31.1
CCCN(CCC)C1=N/C(=C\c2ccco2)C(=O)N1c1ccccc1	0.4	71.0*	9.2	0.3	-6.4	64.0*
COc1ccc(CCNC(=O)C2CCCCC2C(=O)O)cc1OC (stereo not drawn)	1	-1.6	-28.9	1	-8.0	-0.7
COc1ccc(N2CCN(S(=O)(=O)c3ccc4c(c3)CCCC4)CC2)c([N+](=O)[O-])c1	0.7	-47.4	16.7	1.5	-40.0	28.9
CCOC(=O)Cn1c(=O)n(Cc2ccco2)c(=O)c2ccc(C(=O)NCCc3ccccc3)cc21	0.7	49.3	-17.6	0.5	.	27.0
O=C(NCCCCc1ccccc1)C12CN(Cc3ccccc3)CC1C(c1ccc([N+](=O)[O-])cc1)=NO2 (stereo not drawn)	0.2	57.7*	-26.0	0.4	.	78.5*
Cc1c(Cc2ccccc2)c(=O)oc2c(CN(C)C)c(O)c(Cl)cc12	.	.	.	.	-20.3	.
CCCCn1c(=O)[nH]c(=O)c2c1nc(-c1ccc(C#N)cc1)n2C1CCCC1	0.7	61.5*	7.2	0.4	-23.3	25.2
COc1ccc(OC)c(NC(=O)CN2C(=O)NC3(CCOc4ccccc43)C2=O)c1 (stereo not drawn)	0.4	44.2	-4.1	0.6	-14.1	56.8*
Cc1onc(-c2ccccc2Cl)c1C(=O)Nc1ccc(OCC(=O)N2CCOCC2)cc1	.	.	8.0	.	-10.0	.
CCOC(=O)n1c(SCC(N)=O)nc2ccccc21	1	-13.7	-3.5	1.1	-27.0	-0.8
SMILES	CYP2C19 activ	CYP2C9 inh	cytoskel mod	CYP2C9 act	E-sel TNF inh	CYP2C19 inhib
O=C(C1CCN(S(=O)(=O)c2cnc[nH]2)CC1)N1CCc2ccccc2C1	1	17.2	.	0.8	-13.2	-3.6
COc1ccccc1C(=O)Nc1ccon1	1	-34.0	-12.7	1.3	12.5	3.1
O=C(NCC1CCCO1)c1cc2c(s1)CS(=O)(=O)C2 (stereo not drawn)	0.9	-5.3	.	1.1	-9.4	5.7
Cc1ccc(S(=O)(=O)n2cc(-c3ccccc3)c(N)n2)cc1	0.5	89.8*	10.2	0.1	7.4	52.2*
S=C1NC(c2ccccc2)=NCN1c1ccc(Cl)cc1	0.2	41.7	8.3	0.6	-7.8	80.0*
COc1ccc(/C=N/N(C)c2cc(=O)n(C)c(=O)[nH]2)cc1OC	.	.	.	.	12.0	.
CCOC(=O)c1c(NC(=O)CSc2nc3cc(Cl)ccc3s2)sc(C(C)=O)c1C	.	.	.	.	10.2	.
CCC(Sc1nc2ccccc2[nH]1)C(=O)Nc1cc(C)on1 (stereo not drawn)	0.5	36.9	.	0.6	.	45.5
O=C(CN1CCN(CCC(=O)Nc2ccccc2F)CC1)Nc1ccc(Cl)cc1	0.8	45.5	-3.8	0.5	.	23.1
O=C(c1ccco1)N1CCN(c2nc3ccsc3c(=O)s2)CC1	0.6	64.4*	.	0.4	-11.5	43.9
Cc1cc(C)n(CC(=O)Nc2ccccc2)n1	0.9	-5.6	17.4	1.1	-18.1	9.7
COc1cccc(OC)c1/C(O)=C(\C#N)c1nc2ccccc2[nH]1	0.4	23.9	-4.1	0.8	48.9	58.5*
COCCCn1c(Cc2csc(Nc3cccc(Cl)c3)n2)nnc1SCC(=O)OC	0.1	80.4*	5.5	0.2	-9.2	87.3*
O=C(C1CCCN(S(=O)(=O)c2cccc3nsnc23)C1)N1CCN(c2ccccn2)CC1 (stereo not drawn)	0.7	75.6*	28.3	0.2	-0.8	28.6
CCOC(=O)CC(=O)CSc1nc(N)c(C#N)c(-c2ccc(F)cc2)c1C#N	0.4	52.9*	-5.0	0.5	.	62.2*
O=C1OCCC1Sc1nc2ccccc2c(=O)n1Cc1ccc(F)cc1 (stereo not drawn)	.	.	.	.	5.8	.
Cc1ccccc1-n1ncc2c(SCC(=O)NCc3cccs3)ncnc21	0.9	33.5	9.5	0.7	7.8	10.9
CCOc1ccccc1CNS(=O)(=O)c1ccc2[nH]c(=O)sc2c1	0	2.8	.	1	-1.0	95.5*
CC(C)C(C(=O)Nc1nccs1)c1ccccc1 (stereo not drawn)	0.3	51.8*	-26.4	0.5	5.4	68.1*
O=C(Nc1ccccc1)c1ccccc1NS(=O)(=O)c1ccc(Cl)s1	.	.	6.9	.	32.6	.
COc1ccc(CNc2nn[nH]n2)cc1OC	1.2	-20.0	5.2	1.2	.	-18.2
Cc1nc(-c2ccccc2)sc1-c1nc(-c2ccncc2)ncc1S(=O)(=O)c1ccccc1	0.1	95.9*	-4.8	0	.	93.3*
COc1ccc2cc(C(=O)NCc3ccco3)c(=O)oc2c1	0.8	17.5	13.4	0.8	3.6	24.1
Cc1cc(N2CCN(C)CC2)nc2ccc(NC(=O)c3cccnc3Cl)cc12	0.8	1.9	.	1	8.6	22.3
CCOc1ccccc1NC(=O)CCN1CCN(S(=O)(=O)c2ccc(Br)cc2)CC1	0.4	36.0	26.0	0.6	-16.5	62.7*
